Glioma ERSR ind = qHTS for Inducers of the Endoplasmic Reticulum Stress Response (ERSR) in Human Glioma: qHTS. U87-MG GRP78 promoter luciferase reporter, 16 h. Potency, µM, for the others: at the highest dose activation, actives largely listed as activators. hit rate 0.02% among 420,000. AID 602332, 2012; further: potency means the concentration at half of the fitted maximal effect; series mostly up to about 76 µM; % of control where 0% means no effect; nearly all actives have a fitted effect of over 35% in size
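Stably transfected U87-MG human glioma cells carrying a GRP78-based luminescent sensor were seeded at 1000 cells/well, pin-dosed with compounds and incubated 16 h. Luciferase reagent was then added, and end-point luminescence was read after 10 min at room temperature.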
Mito fusion act = qHTS Assay for Small Molecule Inhibitors of Mitochondrial Division or Activators of Mitochondrial Fusion; S. cerevisiae fusion-defective mutant growth rescue, CellTiterGlo 48 h; Potency, µM (doses to about 46.1 µM), for inactives: at the top dose growth rescue (activation), actives largely listed as activators; hit rate 0.23% among 320,000; AID 485298, 2010; further: potency means the concentration at half of the fitted maximal effect; % of control where 0% means no effect; nearly all actives have a fitted effect of over 45% in size
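Temperature-sensitive fusion-defective S. cerevisiae (e.g. fzo1-1, mgm1-5) were grown with compound in YPEG medium (3% ethanol, 3% glycerol) for 48 hours at 37C. Growth rescue was measured as viability by CellTiterGlo luminescence after 10 minutes at ambient.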
TCR activator = Activators of T cell receptors: qHTS campaign | AID 504894, 2011 | Potency, µM (highest dose often 9.22 µM), without a hit: at the top dose activation of IL-2 secretion, hits mostly activators | primary human leukocytes, anti-CD3, IL-2 HTRF, 48 h | 330,000 tested, under 10 active; further: % of control where 0% means no effect
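IL-2 release read by HTRF sandwich (Eu cryptate donor, d2 acceptor, 665 nm emission) after 48 hr exposure of primary human leukocytes to compound together with anti-CD3 beads in the absence of co-stimulatory signals.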
A-T KAP1 phos = qHTS Assay for Identifying a Potential Treatment of Ataxia-Telangiectasia | F2112 A-T fibroblasts, KAP-1 phosphorylation AlphaLISA; neocarzinostatin DNA damage 30 min before lysis | Potency, µM (series often up to 57.5 µM), without a hit: at the top dose activation, usual class: activators | hit rate 0.19% among 320,000 | AID 485349, 2010; further: potency means the concentration at half of the fitted maximal effect; % of control where 0% means no effect; nearly all actives have a fitted effect of over 45% in size
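hTERT-immortalized A-T patient fibroblasts (F2112), 500 cells/well in OPTI-MEM, 1% FBS, got compounds for 60 min, then NCS for 30 min at 37C. Lysates were then assayed for phospho-KAP-1 by AlphaLISA (anti-pKAP1 donor, anti-KAP1 acceptor beads), 6 hr at 25C.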
MBNL1-CUG inh = qHTS Assay for Inhibitors of MBNL1-poly(CUG) RNA binding | Muscleblind-like protein 1 (Homo sapiens), Q9NR56 | hit rate 0.036% among 280,000 | TR-FRET MBNL1-His/biotin-(CUG)12 binding, 665/545 ratio | AID 2675, 2010 | Potency, µM (highest dose often 57.5 µM), for the others: at the top dose activity change, negative = inhibition, actives largely listed as inhibitors; active means well fitted inhibition curve with a large enough effect in the signal ratio, with a control signal flat, not every such curve was filed as active; inconclusive means small, poorly fitted or top-dose-only effect, or effect the other way, or a change in a side signal; inactive means no such curve, though single readings can be large or run the other way; the % refers to the signal ratio; further: potency means the concentration at half of the fitted maximal effect; on the % scale 0 is the no-effect control and ±100 the full control effect
Target sequence (Q9NR56 whole entry, looked up): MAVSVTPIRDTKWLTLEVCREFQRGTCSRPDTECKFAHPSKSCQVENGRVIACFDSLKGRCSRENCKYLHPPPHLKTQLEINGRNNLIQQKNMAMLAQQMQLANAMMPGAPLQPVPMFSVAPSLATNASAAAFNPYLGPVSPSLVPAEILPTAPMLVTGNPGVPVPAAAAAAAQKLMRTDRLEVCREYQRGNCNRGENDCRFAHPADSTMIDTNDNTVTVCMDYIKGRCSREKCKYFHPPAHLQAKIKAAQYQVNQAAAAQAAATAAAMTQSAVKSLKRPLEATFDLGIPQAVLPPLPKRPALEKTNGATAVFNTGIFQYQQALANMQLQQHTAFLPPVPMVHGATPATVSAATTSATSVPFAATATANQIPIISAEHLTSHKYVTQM
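Inhibition of protein-RNA binding appears as loss of TR-FRET between terbium anti-His antibody on MBNL1-His and streptavidin-XL665 on biotin-(CUG)12. Activity is normalized to buffer-only and uninhibited-complex controls.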
ClpP mod = qHTS Assay for Activators of ClpP | purified B. subtilis ClpP, FRET peptide cleavage, 20 min | hit rate 1.9% among 340,000 | Potency, µM (titrated, usually from 57.5 µM), without a hit: at the top dose activity change, negative = active; active means well fitted falling curve with a large enough effect; inconclusive means small, poorly fitted or top-dose-only effect; inactive means no such curve, though single readings can be large or run the other way; further: potency means the concentration at half of the fitted maximal effect; the source files actives as falling curves though it sought activators and does not explain the sign; nearly all actives have a fitted effect of over 65% in size
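ClpP 10 microg/mL final, pH 8 Tris/KCl buffer with BSA, glycerol, Tween-20; compound pinned in; FRET-FV substrate; RT 20 min; Ex320/Em430; ΔFRET vs ADEP 5.8 microM, DMSO, no enzyme.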
The depositor's hits bear a star; u = inconclusive; x = no result shown; [ ] = dose if it differs, or a comment. Shown are actives, neighbours in structure and some others; about 1.8% of the full set was active somewhere. Unless noted, the call rests on the fitted dose curve; in most records, active means well fitted curve in the direction sought with a large enough effect; inconclusive means small, poorly fitted or top-dose-only effect, or another doubt; inactive means no such curve, though single readings can be large; an effect the other way counts as inactive or inconclusive.

SMILES	Glioma ERSR ind	Mito fusion act	TCR activator	A-T KAP1 phos	MBNL1-CUG inh	ClpP mod
Cc1nn(C)c(Cl)c1CN1CCOc2ccc(CN3CCC(Oc4cccnc4)CC3)cc2C1	-6%	x	x	x	x	x
COc1cc(=O)n2c(c1C(=O)N(C)Cc1cscn1)CCN(Cc1c(C)[nH]c3ccccc13)CC2	4%	x	x	x	x	x
CN(C)S(=O)(=O)c1cccc(C(=O)N=C2N=C3C=CC(Cl)=CN3Cc3ccccc32)c1	10%	-9%	-1%	0.71µM*	10%	x
CC(C)(C)[C@H]1C=C(C(=O)NCc2nc3ccccc3[nH]2)O[C@@H](OCCCCO)C1	-4%	5.6µM*	-17%	-1%	3%	1%
CC(C)Cc1nnc(NC(=O)CCC(=O)N2CCN(c3ccccn3)CC2)s1	-1%	-2%	-21%	x	-3%	25µM*
CC(C)c1ccc(-c2cc(C(=O)N3N=C(C(F)F)CC3(O)C(F)F)c3ccccc3n2)cc1 (configuration not stated)	18%	-8%	3%	0%	1%	28µM*
O=C(/C=C/c1ccc2c(c1)OCO2)NCCSCc1ccc(Cl)cc1Cl	-4%	10%	-6%	0%	8%	-1%
CCN1CCCC1CNCc1cc2ccc(SC)cc2nc1-c1cc(OC)ccc1OC (configuration not stated)	0%	x	x	x	x	x
Oc1ccc(Nc2nc3ccccc3nc2Nc2ccc(O)cc2)cc1	-12%	1%	-9%	-4%	9%	32µM*
COc1ccccc1CNC(=O)c1nn(-c2ccc(C)cc2)c(=O)c2c1c1ccccc1n2C	-5%	12%	-1%	x	-2%	14µM*
COc1ccc2c(C)c(C(=O)O)oc2c1	-4%	3%	x	x	-7%	25µM*
Cc1nn2c(N3CCCC3)c3c(nc2c1-c1ccccc1)CCC3	-3%	-5%	-2%	-1%	11%	x
O=C(NCCc1nnc2n1CCN(CC1CC=CCC1)CC2)c1ccc(F)cc1 (configuration not stated)	-5%	x	x	x	x	x
COc1ccc2c(c1)[nH]c1c(=O)n(CCN3CCCC3)cnc12	-2%	0%	2%	1%	1%	-22%
O=C(CSc1nnc(NC(=O)c2ccc3c(c2)OCO3)s1)NCc1ccco1	-11%	1%	-2%	1%	2%	4.5µM*
CCOC(=O)c1[nH]c2ccc(OCC)cc2c1NC(=O)CN1CCC2(CC1)OCCO2	-5%	3%	-10%	6%	19%	25µM*
COc1cc(-c2nc3ccccn3c2/N=C/c2ccccc2)ccc1O	-1%	-1%	-2%	0%	u	32µM*
COc1ccc(OC)c(NC(=O)CSCc2cnn(-c3ccccc3)c2-n2cccc2)c1	-4%	-16%	-6%	-4%	9%	32µM*
Cc1cc(-c2ccccc2)nc2[n+]1CCN2C	-1%	3%	3%	10%	5%	28µM*
CS(=O)(=O)Nc1cc(C(=O)N2CCNC(=O)C2)c2c(c1)ncn2CCc1ccccc1	-8%	x	x	x	x	x
Cc1[nH]c2ccccc2c1C(=O)C(C)Sc1nc2ccccc2c(=O)n1Cc1cccnc1 (configuration not stated)	0%	x	x	x	x	-2%
CCOc1ccc(NC(=O)CSc2nnc(C)n2C2CC2)cc1S(=O)(=O)N1CCCC1	-1%	-6%	2%	-5%	x	25µM*
COc1ccccc1CC(=O)N1CCN(c2ccccn2)CC1	1%	-1%	6%	-2%	-9%	22µM*
Cc1ccc(C(=O)CSc2nccn2-c2ccccc2)cc1	2%	-8%	9%	3%	-6%	28µM*
C[C@H](NC(=O)[C@@H](N)Cc1ccc(O)cc1)C(=O)NCC(=O)N[C@H]1CSSC[C@@H](C(=O)O)NC(=O)[C@H](CO)NC(=O)[C@H]([C@@H](C)O)NC(=O)[C@H](Cc2ccccc2)NC(=O)[C@H]([C@@H](C)O)NC(=O)[C@H](CCCCN)NC(=O)[C@@H](Cc2c[nH]c3ccccc23)NC(=O)[C@H](Cc2ccccc2)NC(=O)[C@H](Cc2ccccc2)NC(=O)[C@H](CC(N)=O)NC(=O)[C@H](CCCCN)NC1=O	-2%	x	x	x	x	x
CC(C(=O)Nc1ncc2c(n1)CC(C)(C)CC2=O)N1C(=O)c2ccccc2C1=O (configuration not stated)	-3%	-2%	-2%	1%	6%	28µM*
